These results are taken from PubChem BioAssay (Tox21).

“And” between values parts separate entries of the source, which are not always exact repeats. Identical values can stand only once. Records with an inconclusive call do not appear. The source holds several records for some structures; these can differ, active in one and inactive in another. The source made the active and inactive calls. Calls follow the shape of the dose curve; as a rule, active = well fitted curve in the direction sought with a large enough effect in the repeat runs; inconclusive = weak or mixed curves; inactive = no such curve, though single readings can be large; an effect the other way counts as inactive or inconclusive.

Experiment [1] is described as follows: Human pregnane X receptor (PXR) small molecule agonists, qHTS cell viability counter screen (AID 1346977). Also: nearly all actives have a fitted effect of over 50% in size. Also: potency is read from the fitted curve at half-maximal effect. In outline:
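Viability counter screen: CellTiter-Fluor signal in PXR-Luc HepG2 cells, 24hr compound exposure, 37C, 5% CO2.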

Experiment [2] in a line: Caspase-3/7 induction in CHO-K1 cells by small molecules, qHTS cell viability counter screen (AID 1346979). Also: nearly all actives have a fitted effect of over 35% in size. Also: potency is read from the fitted curve at half-maximal effect. In outline:
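Viability readout by fluorescence (CellTiter-Fluor) on wild-type CHO-K1 cells exposed for 16hr at 37C and 5% CO2 to compounds delivered in DMSO; reagent incubated 1hr before reading.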

Experiment [3] can be described thus: Caspase-3/7 induction in HepG2 cells by small molecules, qHTS cell viability counter screen (AID 1346981). Also: nearly all actives have a fitted effect of over 30% in size. Also: potency is read from the fitted curve at half-maximal effect. In outline: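 Wild-type HepG2 cells, 2,000/well, settled 5 hr at 37 C, 5% CO2 before compound addition. Viability read by CellTiter-Fluor fluorescence, reagent added after 16 hr compound exposure, then 1 hr at 37C, in the same wells as the caspase read.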

The target of experiment [4] is Nuclear receptor subfamily 1 group I member 2 (Homo sapiens) (UniProt O75469). Briefly: Human pregnane X receptor (PXR) small molecule agonists, qHTS assay (AID 1346982). Also: nearly all actives have a fitted effect of over 35% in size. Also: potency is read from the fitted curve at half-maximal effect. In outline:
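PXR-Luc HepG2 reporter cells (CYP3A4-driven luciferase) in 5% charcoal-stripped FBS medium, plated 5 h before compound addition, then treated 24 h at 37C. Luciferase read by ONE-Glo luminescence after 30 min at room temperature.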

Experiment [5] concerns the target Nuclear receptor subfamily 1 group I member 2 (Rattus norvegicus) (UniProt Q9R1A7). Kind of experiment: Rat pregnane X receptor (rPXR) activation by small molecules, qHTS assay (AID 1346983). Also: nearly all actives have a fitted effect of over 20% in size. Particulars: rPXR luciferase reporter cells, One-Glo luminescence, 24 h; max activation: stronger effect = higher value. In outline: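 Cell-based rPXR luciferase reporter assay, 2,000 cells per well, rested 5hr at 37 C before compound addition in DMSO, then 24 hr at 37 C. One-Glo reagent was added and luminescence read after 30 min at room temperature.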

Experiment [6] has as its target Nuclear receptor subfamily 1 group I member 2 (Homo sapiens) (UniProt O75469). Kind of experiment: CYP3A4 induction through human pregnane X receptor (PXR) by small molecules, qHTS assay (AID 1346984). Also: nearly all actives have a fitted effect of over 40% in size. In outline: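 DPX-2 HepG2 cells carrying a PXR response element and CYP3A4-promoter luciferase construct, treated with compounds 24 hr at 37C. Then P450-Glo CYP3A4 Luciferin-IPA substrate (3uM final) for 3 hr at 37C, One-Glo added, luminescence read.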

Experiment [7] in a line: Caspase-3/7 induction in HepG2 cells by small molecules, qHTS assay (AID 1346978). Also: nearly all actives have a fitted effect of over 15% in size. Also: potency is read from the fitted curve at half-maximal effect. In outline:
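Wild-type HepG2 cells (2,000/well) were settled 5 h at 37 C, 5% CO2, then exposed to compounds in DMSO for 17 h. Caspase-3/7 activity was read by luminescence 30 min after adding Caspase-Glo 3/7 reagent at room temperature.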

Experiment [8] in a line: Caspase-3/7 induction in CHO-K1 cells by small molecules, qHTS assay (AID 1346980). Also: nearly all actives have a fitted effect of over 15% in size. Also: potency is read from the fitted curve at half-maximal effect. In outline: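 Wild-type cells were seeded at 1,500 per well and settled 5 hr at 37 C, 5% CO2, then exposed to DMSO-dissolved compounds for 17 hr. Caspase-Glo 3/7 reagent was added, and luminescence was read after 30min at room temperature.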
Experiment [9] concerns the target Cytochrome P450 2D6 (Homo sapiens) (UniProt P10635). Briefly: Cytochrome P450 Family 2 Subfamily D Member 6 (CYP2D6) small molecule antagonists: luciferase reporter qHTS assay (AID 1671196). Also: nearly all actives have a fitted effect of over 50% in size. Also: potency is read from the fitted curve at half-maximal effect. In outline:
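Cell-free P450-Glo system: CYP2D6 with proluciferin substrate was pre-incubated with compound for 10 min, then reacted with NADPH regeneration for 1 h at room temperature. Luciferin product was detected after 20 min, and data were reported as relative luminescence units.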

The target in experiment [10] is Nuclear receptor subfamily 1 group I member 2 (Homo sapiens) (UniProt O75469). Briefly: Human pregnane X receptor (PXR) activation by small molecules, qHTS assay (AID 1346985). Also: nearly all actives have a fitted effect of over 40% in size. In outline: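 DPX-2 cells (HepG2 co-transfected with a PXR response element and a CYP3A4-promoter luciferase construct) were seeded at 2,000 per well, rested 5 hr at 37C, then exposed to DMSO-dissolved compounds for 24 hr. Activation was read as luciferase luminescence.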
Nuclear receptor subfamily 1 group I member 2 (Homo sapiens), sequence (O75469 whole entry, looked up): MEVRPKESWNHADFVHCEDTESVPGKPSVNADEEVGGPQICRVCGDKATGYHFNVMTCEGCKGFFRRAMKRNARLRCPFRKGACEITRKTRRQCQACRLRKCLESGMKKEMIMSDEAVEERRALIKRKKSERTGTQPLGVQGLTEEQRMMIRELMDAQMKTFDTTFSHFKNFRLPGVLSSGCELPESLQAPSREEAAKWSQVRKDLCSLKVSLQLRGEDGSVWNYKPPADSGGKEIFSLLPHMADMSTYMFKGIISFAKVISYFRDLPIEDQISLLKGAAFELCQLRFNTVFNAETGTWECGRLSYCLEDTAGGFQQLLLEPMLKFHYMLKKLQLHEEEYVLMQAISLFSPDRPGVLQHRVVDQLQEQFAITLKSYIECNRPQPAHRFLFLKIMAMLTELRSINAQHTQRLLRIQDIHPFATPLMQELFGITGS
% is scaled to controls: 0 for no effect and ±100 for the full control effect.

Nuclear receptor subfamily 1 group I member 2 (Rattus norvegicus), sequence (Q9R1A7 whole entry, looked up): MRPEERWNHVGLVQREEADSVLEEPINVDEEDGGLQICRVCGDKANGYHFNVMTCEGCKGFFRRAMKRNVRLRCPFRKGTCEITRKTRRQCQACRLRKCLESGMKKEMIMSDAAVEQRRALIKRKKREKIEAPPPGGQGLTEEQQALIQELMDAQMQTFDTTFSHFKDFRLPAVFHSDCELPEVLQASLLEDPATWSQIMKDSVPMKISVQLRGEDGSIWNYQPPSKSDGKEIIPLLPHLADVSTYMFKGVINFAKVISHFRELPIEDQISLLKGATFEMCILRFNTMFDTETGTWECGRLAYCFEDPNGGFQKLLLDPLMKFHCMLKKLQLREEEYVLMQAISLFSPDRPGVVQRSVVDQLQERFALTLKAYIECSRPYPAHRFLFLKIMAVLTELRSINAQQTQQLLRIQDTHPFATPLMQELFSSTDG
Cytochrome P450 2D6 (Homo sapiens), sequence (P10635 whole entry, looked up): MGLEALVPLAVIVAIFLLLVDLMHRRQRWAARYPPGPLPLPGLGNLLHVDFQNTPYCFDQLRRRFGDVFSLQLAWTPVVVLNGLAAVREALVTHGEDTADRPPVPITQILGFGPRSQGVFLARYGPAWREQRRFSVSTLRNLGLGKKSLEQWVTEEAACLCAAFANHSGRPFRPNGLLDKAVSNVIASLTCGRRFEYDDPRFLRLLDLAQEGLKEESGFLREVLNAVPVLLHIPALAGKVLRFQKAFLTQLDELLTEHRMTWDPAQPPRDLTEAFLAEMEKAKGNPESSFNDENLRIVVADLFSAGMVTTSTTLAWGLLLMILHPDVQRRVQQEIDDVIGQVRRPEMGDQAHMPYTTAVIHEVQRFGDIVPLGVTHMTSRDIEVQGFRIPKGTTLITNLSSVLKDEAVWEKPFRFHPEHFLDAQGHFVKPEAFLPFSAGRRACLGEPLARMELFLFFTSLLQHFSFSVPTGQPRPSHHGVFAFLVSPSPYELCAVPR

For the molecule `CC1=C(C(=O)OC(C)C)C(c2cccc([N+](=O)[O-])c2)C(C(=O)OC2CN(C(c3ccccc3)c3ccccc3)C2)=C(N)N1` (stereo unspecified), the Potency was 16.8 µM (active) in experiment [1], 21.1 µM (active) in experiment [2], 33.5 µM (active) in experiment [3] and 9.44 µM (active) in [4]. Also, the max activation in experiment [5] was -6.42% (inactive). Further, the Potency entry in [6] was “inactive”.
Consider `Cn1cc(C(=O)[C@@H]2CCc3nc[nH]c3C2)c2ccccc21`, for which the Potency result in experiment [7], in [2], in experiment [8], in [3], in experiment [4] and in experiment [6] was “inactive” each time. In experiment [5], the max activation was -0.66% (inactive). Besides, the Potency in [9] is 17.4 µM (active).
As for `O=c1c(-c2ccccc2)c1-c1ccccc1`, the Potency is 26.6 µM (active) in experiment [1], 16.8 µM (active) in experiment [2] and 11.9 µM (active) in experiment [4]. Besides, the max activation in experiment [5] is -15.6% (inactive). Also, the Potency result in experiment [6] was “inactive”.
Consider `CCN1/C(=C/C=C/c2sc3ccccc3[n+]2CC)Sc2ccccc21`, for which, in experiment [7], the caspase activation is -8.48% [at 19 µM] (inactive). Moreover, the figures for the Potency in experiment [2], in experiment [3] and in experiment [9] were 1.46 µM (active), 10.3 µM (active) and 12 µM (active), respectively. In addition, the caspase-3/7 activation in [8] was 0.607% [at 19 µM] (inactive). Also, in [4], the activation is 29.7% [at 19 µM] (inactive). Also, the max activation in experiment [5] was -26.5% (inactive). Also, in experiment [6], the Potency result is “inactive”.
Turning to `CCc1cc(SCc2sc(-c3ccc(C(F)(F)F)cc3)nc2CN2CCN(c3ccc(OC)cc3)CC2)ccc1OCC(=O)O`, the Potency in experiment [1] was 54.5 µM (active); in [2] it was 24.3 µM (active); in experiment [3], 24.3 µM (active); in experiment [4], 48.6 µM (active). For the same molecule, the Potency entry in [9] is “inactive”.
For the molecule `CCN(Cc1cccnc1)C(=O)c1cccc(Cl)c1[C@]1(C)C(=O)N(Cc2ccc(OC)cc2OC)c2ccc(Cl)cc21`, the Potency entry in [7] and in experiment [8] was “inactive” each time. For the same molecule, the Potency in experiment [2] was 20.3 µM (active); in [3], 45.4 µM (active); in experiment [4] it was 20.3 µM (active); in experiment [9] it was 18.7 µM (active).
Consider `Oc1c(Cl)cc(Cl)c2cccnc12`, for which the Potency result in experiment [7], in experiment [8] and in experiment [3] was “inactive” in each case. In addition, the results for the Potency in experiment [2] and in experiment [4] were 11.9 µM (active) and 26.6 µM (active), respectively. Further, in experiment [5], the max activation is 4.53% (inactive).
As for `O=c1[nH]sc2cc(Cl)ccc12`, the Potency entry in experiment [7], in [8], in experiment [3], in experiment [4] and in [9] was “inactive” in each case. Moreover, the Potency in [2] was 26.6 µM (active).
On to `CCCCCCCCOC(=O)c1ccc(O)cc1`, for which the Potency is 27.3 µM (active) in experiment [7]; 24.3 µM (active) in experiment [2]; 30.5 µM (active) and inactive in [4]; 56.2 µM (active) and 39.9 µM (active) in [9]. The Potency entry in experiment [8] and in experiment [3] was “inactive” in each case.
On to `CCCCCCCCOc1ccccc1C(=O)Nc1ccc(C(=O)OCC[N+](C)(CC)CC)cc1`, for which the Potency result in [1], in [8], in experiment [4], in [6] and in experiment [10] was “inactive” each time. Moreover, the max activation in experiment [5] is 0.409% (inactive). Besides, the Potency in [9] was 38.9 µM (active).
Consider `COc1cc(-c2ccc(N=C=O)c(OC)c2)ccc1N=C=O`, for which the Potency entry in experiment [7], in experiment [2], in experiment [8], in [3], in experiment [4] and in experiment [9] was “inactive” in each case.
For `Cc1onc(-c2ccccc2Cl)c1C(=O)N[C@@H]1C(=O)N2[C@@H]1SC(C)(C)[C@@H]2C(=O)O`, the Potency entry in [7], in experiment [2], in experiment [8] and in experiment [3] was “inactive” in each case.
For the molecule `Cc1[nH]nc2c1N=C(c1ccccc1Cl)c1cc([N+](=O)[O-])ccc1N2`, the Potency is 17.2 µM (active) in experiment [7]; 21.7 µM (active) in experiment [2]; 19.3 µM (active) in experiment [8]; 19.3 µM (active) in experiment [3]; 6.11 µM (active) in experiment [4].
Turning to `Nc1ccc(N)c2ccccc12`, the Potency in experiment [1] is 24.3 µM (active); in [2], 30.6 µM (active); in experiment [9], 3.99 µM (active). Besides, the Potency entry in [8] was “inactive”.
Consider `CCN(CCC#N)c1ccc(N=Nc2c(Cl)cc([N+](=O)[O-])cc2Cl)cc1`, for which the Potency result in experiment [7], in experiment [8] and in [9] was “inactive” throughout. In experiment [2], the Potency is 48.6 µM (active).
`CCCCCCCCn1sc(Cl)c(Cl)c1=O`: the Potency result in [7] and in [8] was “inactive” throughout. Moreover, the Potency is 2.73 µM (active) in [2], 61.1 µM (active) in [4] and 28.3 µM (active) in experiment [9].
